Tat export inh: blocks Tat-dependent protein export in E. coli | 340,000 tested, 0.036% active | E. coli MC4100 TorA-mCherry Tat export, fluorescence | inhibition, % at 10 µM;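 active = mean replicate inhibition at least 50% and at least half of replicates individually reaching 50%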;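 note: exported cargo escapes ClpAP degradation while cytoplasmic cargo is degraded and loses fluorescence; 0% = median of neutral control wells and 100% = median of NaSCN control wells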
AddAB inh: less growth of phage-infected E. coli with AddAB; E. coli expressing H. pylori AddAB, absorbance growth; inhibition, % at 11.9 µM; 330,000 tested, 0.29% active; in the data active = inhibition above about 12%;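 note: 0% = vehicle wells of infected cells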
E coli growth-1: bacterial growth inhibition, counter-screen for AddAB inhibitors. E. coli V3065 growth, OD600 absorbance, 18 h. inhibition, % at 11.9 µM. 330,000 tested, 0.27% active. AID 449728;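 active = inhibition above the campaign's mean inhibition across all tested compounds plus 3 SD, cut at about 9.9% in these data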;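 note: uninfected addAB+ strain grown without phage in ampicillin broth; 0% = DMSO wells and 100% = ciprofloxacin 0.95 µg/ml wells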
E coli growth-2: blocks Escherichia coli growth; OD600, 23 h; active compounds read low; OD600 absorbance (test concentration not listed); 330,000 tested, 0.21% active;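 active = OD600 absorbance below the run mean of sample wells minus 3.6 SD, in any replicate, cut at about 0.56 in these data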
phage Ecoli inh: E. coli growth loss with phage present. inhibition, % at 11.9 µM. 360,000 tested, 0.26% active. AID 651602. growth absorbance; in the data active = inhibition above about 11%
* = called active by the depositor; / = no result shown; ! = not active in a repeat. A selection: hits, their analogues and other compounds. The true share with any hit is near 0.5%.

SMILES	Tat export inh	AddAB inh	E coli growth-1	E coli growth-2	phage Ecoli inh
CC(=O)NC(c1ccco1)c1cc(Cl)c2cccnc2c1O (configuration not stated)	/	/	/	/	5.8
C(=NNc1nncc2ccccc12)c1ccccn1	/	/	/	0.495*	/
Cc1cnc(C=NNC(N)=S)c2cccc(N)c12	1.1	/	/	/	1.7
CCCCCCCCCCCCCCCC[N+](C)(C)CCN(Cc1ccc(OC)cc1)c1ncccn1	53.6*	1.1	5.5	/	/
CC(=NNC(=O)c1ccccc1O)C1C(=O)c2ccccc2C1=O	/	/	/	0.669	/
CC(C)CC1CN=C(Nc2ccccc2)N1CC1CCCCC1 (configuration not stated)	/	/	/	0.669	/
COC(=O)CCCC=C1SCC(NC(=O)c2ccccc2)C1=NO (configuration not stated)	/	/	/	0.721	/
C#CCOCCOCCOCCNc1nc(N2CCN(C(=O)C(C)n3cc(CCCN=C(N)N)nn3)CC2)nc(N2CCN(C(=O)C(C(C)CC)n3cc(CCC(=O)O)nn3)CC2)n1 (configuration not stated)	/	/	/	0.691	/
Cc1ccccc1NC(=O)NNC(=O)c1ccc2ccccc2c1O	-2.8	5.9	6.0	0.728	6.4
O=C(NN=Cc1ccc(Cl)cc1)c1ccc2c(c1)OCO2	/	/	/	0.618	/
CC(=NNC(=O)C(O)(c1ccccc1)c1ccccc1)c1ccc([N+](=O)[O-])o1	/	/	/	0.709	/
COCc1cc(=O)[nH]c(N=C(N)Nc2ccc(Oc3ccccc3)cc2)n1	/	/	/	0.617	/
COC(=O)CN1C(=O)C2C(C=Cc3ccccc3)N3C(=O)CN(Cc4ccccc4)C(=O)[C@@]3(Cc3ccccc3)C2C1=O (some centres not stated)	/	/	/	0.655	/
Cc1ccc(S(=O)(=O)NN=Cc2ccc([N+](=O)[O-])o2)cc1C	/	/	/	0.475*	/
COc1ccc(-c2ccc(-c3noc(-c4ccccc4OC)n3)c(OC)n2)cc1	52.6*	2.8	0.5	0.725	0.8
CCOC(=O)NN=Cc1ccc([N+](=O)[O-])o1	/	/	/	0.455*	/
O=C(/C=C1\C(=O)Nc2ccccc21)/C=C1\C(=O)Nc2ccccc21	2.1	/	/	0.509*	-0.7
COc1ccc(OCCCC(=O)ON=C(N)c2ccccc2C)cc1	-5.1	-0.6	-0.9	0.702	2.3
O=C1Nc2ccccc2/C1=C\C(=O)c1ccccc1	1.6	2.2	-2.9	0.65	0.2
N#CC(=Cc1ccc(Cl)cc1)c1n[nH]c(Cn2cncn2)n1	/	/	/	0.67	/
CC1CC(=NNC(=O)c2cccs2)CC(C)(C)C1 (configuration not stated)	/	/	/	0.683	/
C=CCNc1ncnc2c1[nH]c1ccccc12	-9.9	2.4	3.1	0.5*	6.5
COc1ccc(C(NC(=O)c2cccnc2)c2cc(Cl)c3cccnc3c2O)cc1OC (configuration not stated)	-5.5	25.4*	23.3*	0.673	19.5*
O=C(CCNC(=O)c1ccco1)Nc1ccccc1	26.6	5.1	1.3	0.612	1.1
O=[N+]([O-])c1ccc(Cl)c(C=NN2CCN(Cc3ccc(Cl)cc3)CC2)c1	/	/	/	0.72	/
SMILES	Tat export inh	AddAB inh	E coli growth-1	E coli growth-2	phage Ecoli inh
Cc1ccc(C(C)C)c(OCc2nn(CC(=O)c3ccc(Cl)cc3)c3[n+]2CCCCC3)c1	44.0	3.4	2.6	0.071*	3.8
C=CCN1C(=O)[C@@H]2Cc3c([nH]c4ccccc34)C(c3ccc(O)cc3)N2C1=S (some centres not stated)	4.5	1.2	-1.2	0.0665*	/
COCC1=C(C(=O)OC(C)OC(=O)OC(C)C)N2C(=O)C(NC(=O)C(=NOC)c3csc(N)n3)C2SC1 (configuration not stated)	/	/	/	0.283*	/
Cc1c(-n2c(SCC(C)C)nc3ccccc3c2=O)c(=O)n(-c2ccccc2)n1C	-1.3	-1.9	-0.3	0.391*	0.4
CCC(=O)N1CCN(c2ccc(NC(=O)c3ccc([N+](=O)[O-])o3)cc2Cl)CC1	-2.5	/	/	0.65	5.8
COc1cc(CCCN2C(=S)NCC2Cc2ccccc2)cc(OC)c1OC (configuration not stated)	/	/	/	0.695	/
Cn1nc(-c2ccc(Cl)cc2)nc2c(=O)n(C)c(=O)nc1-2	-11.8	7.8	8.4	0.48*	/
CC(Sc1nnc(-c2cccs2)n1-c1ccccc1)C(=O)NCc1ccco1 (configuration not stated)	-1.3	0.6	-3.1	0.714	-0.3
C=CCNc1ncnc2c1[nH]c1ccc(Cl)cc12	-10.7	6.9	5.7	0.474*	9.0
Nc1ncn(C2O[C@H](CO)[C@@H](O)[C@H]2O)c(=O)n1 (some centres not stated)	/	96.5*	95.8*	/	/
Nc1nc(F)nc2c1ncn2C1OC(CO)C(O)C1O (configuration not stated)	/	/	/	0.454*!	/
CCC(C)[C@H](NC(=O)N1CCCCCC1)C(=O)O (some centres not stated)	-1.6	1.6	2.8	0.713	-3.2
S=C(NCc1ccc(Cl)cc1)Nc1ccncc1	7.8	-1.1	-1.4	0.515*	1.3
CCCC(=O)NC(c1ccco1)c1cc([N+](=O)[O-])c2cccnc2c1O (configuration not stated)	-11.0	2.6	-3.0	0.623	3.6
O=C(Cc1ccc([N+](=O)[O-])cc1)NCc1cccnc1	-17.7	4.4	-3.5	0.607	-0.2
S=C(NCc1ccccc1Cl)Nc1ccccc1Cl	1.5	8.8	3.2	0.652	3.5
COC(=O)C1=C(C)N=c2sc(=Cc3cccs3)c(=O)n2C1c1ccc(F)cc1 (configuration not stated)	/	/	/	0.731	/
O=c1cnnc(NN=Cc2ccccn2)[nH]1	/	/	/	0.426*	/
CCC(C)C1CNC(=S)N1CCc1cccc2ccccc12 (configuration not stated)	/	/	/	0.696	/
Cc1ccc(NC(=O)Nc2cccc([N+](=O)[O-])c2)cc1F	0.4	3.6	3.1	0.484*	10.1
Cc1nccn1CC(=O)NN=Cc1cccs1	/	/	/	0.684	/
O=[N+]([O-])c1cccc(-c2ccc(/C=N/NC(=S)Nc3ccccc3)o2)c1	-3.7	8.8	10.2*	/	1.0
COC(=O)CC1c2cc(F)ccc2S(=O)(=O)N1c1ccccc1 (configuration not stated)	/	/	/	0.65	/
O=C(Nc1nnc(C2=COCCO2)o1)c1cccc(Br)c1	0.5	2.6	-3.0	0.479*	-3.4
S=C(NCc1cccnc1)Nc1ccc(Cl)c(Cl)c1	-12.2	10.8	11.3*	0.493	10.4
O=C(COc1cccc2cccnc12)Nc1nccs1	-4.7	-1.4	-2.9	0.634	-0.2
COCCCNC(=O)CSc1ccsc1[N+](=O)[O-]	-2.9	11.6	11.2*	0.686	5.6
O=C(CN1CCN(Cc2ccccc2)CC1)NN=Cc1c[nH]c2ccccc12	/	/	/	0.711	/
COc1ccc(CNC(=O)c2ccc(C)o2)cc1	-15.8	9.4	10.2*	0.623	8.8
